Assay [1] can be described thus: blockers of polyQ-driven CASP3 activation – cell-based (AID 1583). The following applies: polyglutamine-induced caspase-3 activation, cell assay; stronger effect = higher value;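 tested at 10 µM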.
Assay [2] in a line: yeast 75Q aggregation reduction – 75Q-TubU reporter (AID 1593). Particulars: Yeast 75Q polyglutamine aggregation reporter.
Assay [3] can be described thus: restoration of touch response, mutant HTT neurons – whole organism, C. elegans mechanosensory neurons, N-terminal huntingtin (AID 1599). The following applies: C. elegans polyQ-huntingtin mechanosensory neurons, stronger effect = higher value.
A short description of assay [4]: blockers of cytochrome c efflux from mitochondria – biochemical, purified mitochondria (AID 1603).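 Also: mouse liver mitochondria challenged with calcium chloride; signal normalized to the plate average as 100%.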 Particulars: stronger effect = lower value.
Assay [5] in a line: polyglutamine aggregate formation blockers (AID 1604). Particulars: polyglutamine-induced protein aggregation inhibition assay; stronger effect = higher value; tested at 2.5 µM.
A short description of assay [6]: glutamate transport activators, MN-1 cells, MN-1 cell line (AID 1612).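 Also: tested at 1 µM final; 0% = mean of DMSO vehicle wells on each plate; positive means more glutamate uptake than control and negative means less.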 The following applies: MN-1 motor neuron cells, stronger effect = higher value.
Assay [7] is described as follows: 75Q-TubH aggregate inhibition, S. cerevisiae, yeast (AID 1616). Particulars: S. cerevisiae 75Q-TubH polyglutamine aggregation suppression; stronger effect = higher value.
Assay [8] is described as follows: compounds altering viability of human ES cells (AID 493140; call rule not given here;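 also: cells exposed to compounds for four days before counting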). Particulars: human embryonic stem cell survival screen; stronger effect = higher value.
Assay [9] is described as follows: modulation of C. elegans fzo-1 (AID 1259413; call rule not given here;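 also: fzo-1 mutant C. elegans worms in liquid wells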). The following applies: C. elegans fzo-1 modulator screen, mean read-out; stronger effect = higher value.
The nature of assay [10]: galactose survival enhancers in mitochondrial complex I cybrids – cell-based, galactose medium, ATP luminescence, primary screen (AID 1645843;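 active = z-score of at least 1.8 in each of two replicates, scored against plate mean and spread of sample wells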;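 also: positive z means more ATP and so rescue of galactose-driven cybrid death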). Particulars: complex I mutant cybrid cells, 72 h, stronger effect = higher value.
A further assay relates to F380Y/beta1. The experiment in a line: BK channel mutant inhibitors and activators – cell-based, U2OS BacMam, thallium flux, beta subunits, selectivity assay, profiling panel (AID 1259406).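 Also: initial slope of Thallos dye fluorescence rise after thallium is added; log ratio against the mean of 0.3% DMSO vehicle wells on the same plate.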 Particulars: U2OS BacMam BK variants, at 30 µM.
The next assay concerns F380Y/beta2Delta. Described as above. The following applies: U2OS BacMam BK variants, at 30 µM.
The test system of another assay is F380Y/beta4. The description is as above. The following applies: U2OS BacMam BK variants, at 30 µM.
For assay [11], the target named is Calcium-activated potassium channel subunit alpha-1 (Homo sapiens) + Leucine-rich repeat-containing protein 26 (Homo sapiens) (UniProt Q12791+Q2I0M4). Described as above. The following applies: U2OS BacMam BK variants, F380Y/Slo1WT/gamma1, at 30 µM.
In the next assay the test system is R275C. The description is as above. Particulars: U2OS BacMam BK variants, at 30 µM.
The test system of the next assay is R275C/beta1. Described as above. Particulars: U2OS BacMam BK variants, at 30 µM.
For a further assay, the system named is R275C/beta2Delta. The assay is described as above. Particulars: U2OS BacMam BK variants, at 30 µM.
Another assay has as its system R275C/beta4. The description is as above. The following applies: U2OS BacMam BK variants, at 30 µM.
For another assay, the system named is R275C/Slo1WT/beta2. Described as above. Particulars: U2OS BacMam BK variants, at 30 µM.

Several values for one entry are separate records, joined by “and”; a condition that tells them apart may be missing. Identical values can stand only once. For part of these data: Entries with a potency or affinity are not part of this list. Activity calls are given as the source filed them.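 The calls were made as follows, unless noted: active = thallium flux through the channel raised or lowered by more than 3 SD from vehicle-only wells, actives on both sides; inactive = the rest.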

Broadly, the inhibition is the change of the read-out against control, counted positive when it falls.

Calcium-activated potassium channel subunit alpha-1 (Homo sapiens) + Leucine-rich repeat-containing protein 26 (Homo sapiens), sequence (Q2I0M4 whole entry, looked up, one chain of several): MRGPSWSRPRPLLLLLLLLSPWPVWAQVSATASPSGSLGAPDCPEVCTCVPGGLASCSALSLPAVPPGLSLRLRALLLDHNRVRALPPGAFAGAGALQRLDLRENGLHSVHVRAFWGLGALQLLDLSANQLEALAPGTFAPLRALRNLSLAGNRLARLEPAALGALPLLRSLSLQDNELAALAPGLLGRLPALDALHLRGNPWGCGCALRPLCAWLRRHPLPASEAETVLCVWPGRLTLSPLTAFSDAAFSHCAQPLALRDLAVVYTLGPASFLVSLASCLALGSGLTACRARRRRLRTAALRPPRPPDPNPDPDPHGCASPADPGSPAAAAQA

On to `CC[N+](C)(C)c1cccc(O)c1`, for which the inhibition in [1] was 0.97%. Moreover, the score in assay [2] came to 1.45. Also, the rescue above control in assay [3] is -4.06. In assay [4], the cytochrome c release ratio was determined as 0.79. In [5], this molecule had an inhibition of aggregation of 49.4%. The glutamate uptake change in [6] was -4.41%. The aggregation suppression score in [7] is 1.27. For the same molecule, the survival in [8] was 20.2 (inactive). Also, in assay [9], the mean signal is 239 (inactive). Moreover, the z-score in assay [10] is 0.66 (inactive) and 0.015 (inactive). The log fold change Tl+ flux with F380Y/beta1 is -0.0227 (inactive); in the assay with F380Y/beta2Delta it was 0.0329 (inactive); in the assay on F380Y/beta4, 0.00778 (inactive); in [11] it was -0.0327 (inactive); in the assay on R275C, 0.00231 (inactive); with R275C/beta1 it was -0.022 (inactive). The values for the log fold change Tl+ flux with R275C/beta2Delta, in the assay with R275C/beta4 and in the assay with R275C/Slo1WT/beta2 were 0.0107 (inactive), -0.0318 (inactive) and 0.00666 (inactive), respectively.

On to `C=C(CC)C(=O)c1ccc(OCC(=O)O)c(Cl)c1Cl`, for which the inhibition in assay [1] was found to be 6.66%. The molecule also had a score in assay [2] of 0.22. Moreover, the rescue above control in assay [3] was 6.67. The cytochrome c release ratio in assay [4] was 0.63. The molecule also showed an inhibition of aggregation in assay [5] of 30.1%. Also, in assay [6], the glutamate uptake change came out at 5.34%. In assay [7], this molecule had an aggregation suppression score of 0.145. The survival in [8] is 25.6 (inactive). The mean signal in [9] was 255 (inactive). Further, in assay [10], the z-score was -0.85 (inactive) and -0.03 (inactive). The log fold change Tl+ flux in the assay on F380Y/beta1 was 0.1 (inactive); in the assay with F380Y/beta2Delta it was -0.0325 (inactive); with F380Y/beta4, 0.0312 (inactive); in assay [11], 0.0507 (inactive); in the assay on R275C, -0.00646 (inactive); in the assay on R275C/beta1, 0.0596 (inactive). The log fold change Tl+ flux with R275C/beta2Delta is 0.0176 (inactive); in the assay on R275C/beta4 it was -0.0645 (inactive); in the assay on R275C/Slo1WT/beta2, 0.0108 (inactive).

For `CC(C)[N+](C)(CCOC(=O)C1c2ccccc2Oc2ccccc21)C(C)C`, the inhibition in [1] was 8.5%. Further, the score in assay [2] was found to be 0.96. In assay [3], the rescue above control was found to be 2.24. Besides, the cytochrome c release ratio in assay [4] was determined as 0.77. Also, in assay [5], the inhibition of aggregation is 58.5%. Moreover, in assay [6], the glutamate uptake change was -0.12%. In [7], the aggregation suppression score came to 1.09. In addition, the survival in assay [8] is 4.92 (inactive). Besides, the mean signal in assay [9] is 251 (inactive). Also, the z-score in assay [10] is 0.295 (inactive) and 0.02 (inactive). Further, the log fold change Tl+ flux was -0.0699 (inactive) in the assay with F380Y/beta1; 0.0277 (inactive) with F380Y/beta2Delta; -0.0221 (inactive) in the assay on F380Y/beta4; -0.0355 (inactive) in assay [11]; 0.0289 (inactive) in the assay on R275C; 0.0122 (inactive) in the assay on R275C/beta1. The log fold change Tl+ flux in the assay on R275C/beta2Delta was -0.014 (inactive); with R275C/beta4, -0.0395 (inactive); in the assay with R275C/Slo1WT/beta2 it was -0.0246 (inactive).

Turning to `Cc1ccc(Cl)c(Nc2ccccc2C(=O)O)c1Cl`, the inhibition in [1] turned out to be 12.9%. The score in [2] was found to be 0.67. In [3], this molecule had a rescue above control of 16.6. In [4], the cytochrome c release ratio was found to be 1.42. This molecule registered an inhibition of aggregation in assay [5] of 46.5%. For the same molecule, the glutamate uptake change in assay [6] was -15.8%. Also, in assay [7], the aggregation suppression score is 0.94. Moreover, the survival in [8] was 16.6 (inactive). Also, the mean signal in assay [9] is 249 (inactive). The z-score in assay [10] is 2.05 (inactive) and 0.72 (inactive). Moreover, the log fold change Tl+ flux was 0.408 (active) with F380Y/beta1; 0.243 (active) in the assay on F380Y/beta2Delta; 0.386 (active) in the assay on F380Y/beta4; 0.122 (active) in assay [11]; 0.0346 (inactive) with R275C; 0.34 (active) in the assay with R275C/beta1. For the same molecule, the values for the log fold change Tl+ flux with R275C/beta2Delta, with R275C/beta4 and in the assay with R275C/Slo1WT/beta2 were 0.336 (active), 0.266 (active) and 0.0371 (inactive), respectively.

`O=C1NC(=O)C(c2ccccc2)(c2ccccc2)N1`: the inhibition in assay [1] was determined as 5.01%. Moreover, the score in assay [2] amounted to 1.42. The same molecule gave a rescue above control in [3] of 6.5. Further, the cytochrome c release ratio in [4] is 0.9. Moreover, the inhibition of aggregation in [5] amounted to 62.8%. In addition, in assay [6], the glutamate uptake change is -8.41%. Further, in assay [7], the aggregation suppression score was 1.74. In assay [9], the mean signal is 250 (inactive). Besides, the z-score in assay [10] was 0.08 (inactive) and 1.09 (inactive) and 0.395 (inactive). Moreover, the log fold change Tl+ flux with F380Y/beta1 was 0.0354 (inactive); in the assay with F380Y/beta2Delta it was -0.01 (inactive); in the assay with F380Y/beta4 it was 0.0289 (inactive); in assay [11], -0.0118 (inactive); with R275C, -0.00405 (inactive); with R275C/beta1, -0.0211 (inactive). For the same molecule, the log fold change Tl+ flux is 0.0126 (inactive) in the assay with R275C/beta2Delta, -0.0221 (inactive) in the assay with R275C/beta4 and 0.0271 (inactive) in the assay on R275C/Slo1WT/beta2.

For `c1ccc2c(c1)CCCC2C1=NCCN1` (stereo not given), the inhibition in [1] was -4.42%. Besides, the score in assay [2] came to 1.43. In assay [3], this molecule came in with a rescue above control of 7.66. Further, the cytochrome c release ratio in assay [4] is 0.63. Moreover, the inhibition of aggregation in [5] came out at 56.8%. Besides, in assay [6], the glutamate uptake change was determined as 6.14%. This molecule returned an aggregation suppression score in assay [7] of 1.06. Further, in [8], the survival is 6 (inactive). Besides, the mean signal in assay [9] is 221 (inactive). Also, the z-score in [10] is 0.18 (inactive) and 0.17 (inactive). The log fold change Tl+ flux in the assay on F380Y/beta1 was 0.041 (inactive); in the assay on F380Y/beta2Delta, -0.0151 (inactive); in the assay with F380Y/beta4, 0.00535 (inactive); in assay [11] it was 0.0123 (inactive); with R275C, -0.00319 (inactive); in the assay on R275C/beta1, -0.00185 (inactive). Also, the log fold change Tl+ flux in the assay with R275C/beta2Delta is -0.0361 (inactive); with R275C/beta4 it was 0.0129 (inactive); with R275C/Slo1WT/beta2, 0.0141 (inactive).

Turning to `NS(=O)(=O)c1cc(C2(O)NC(=O)c3ccccc32)ccc1Cl` (stereo not given), the inhibition in [1] worked out at 2.88%. For the same molecule, the score in assay [2] was found to be 1.55. The same molecule displayed a rescue above control in assay [3] of -4.25. Further, in assay [4], the cytochrome c release ratio stood at 0.9. The molecule also yielded an inhibition of aggregation in assay [5] of 77%. The glutamate uptake change in [6] is -2.06%. The aggregation suppression score in assay [7] was found to be 1.49. Also, in [8], the survival is 4.42 (inactive). The mean signal in [9] was 251 (inactive). Besides, the z-score in [10] is 0.15 (inactive). Also, the log fold change Tl+ flux was -0.0295 (inactive) with F380Y/beta1; -0.039 (inactive) in the assay on F380Y/beta2Delta; -0.0276 (inactive) in the assay on F380Y/beta4; -0.00177 (inactive) in assay [11]; -0.0359 (inactive) with R275C; -0.0254 (inactive) in the assay with R275C/beta1. Further, the log fold change Tl+ flux was -0.0423 (inactive) with R275C/beta2Delta, -0.0855 (inactive) in the assay with R275C/beta4 and 0.0191 (inactive) in the assay on R275C/Slo1WT/beta2.

Take `CN(C)C(=O)Oc1ccc[n+](C)c1`: the inhibition in [1] amounted to 18.4%. The molecule also came in with a score in [2] of 1.37. Also, the rescue above control in assay [3] is -0.24. Moreover, in assay [4], the cytochrome c release ratio was 0.97. The molecule further displayed an inhibition of aggregation in assay [5] of 27%. Further, the glutamate uptake change in assay [6] was -0.9%. For the same molecule, in [7], the aggregation suppression score turned out to be 1.35. Moreover, the mean signal in assay [9] was 265 (inactive). The z-score in assay [10] is 0.81 (inactive) and 0.62 (inactive). Also, the log fold change Tl+ flux in the assay on F380Y/beta1 is 0.0465 (inactive); with F380Y/beta2Delta, -0.0385 (inactive); with F380Y/beta4, -0.0469 (inactive); in assay [11], 0.0382 (inactive); in the assay on R275C it was -0.0114 (inactive); in the assay with R275C/beta1, -0.0401 (inactive). Also, the log fold change Tl+ flux with R275C/beta2Delta was 0.0292 (inactive); with R275C/beta4, -0.0147 (inactive); in the assay on R275C/Slo1WT/beta2 it was 0.0451 (inactive).

Source of the values: PubChem BioAssay.
